From the OligoGym collection

Target: SURF1
Assay: pooled miR-30 sensor sort-seq; sequence = guide strand
Settings: shRNA
Further: reference of the scale not given here.

| Sequence | sensor-assay potency score (higher = more potent) |
| --- | --- |
| TCAGGATTCACTTTCTTCCTGG | 0.148 |
| TCTGTCAGCCTCACCATCCCAA | -0.843 |
| TACCAGTAGCACATGATCCAGC | -0.00567 |
| TCAGCTTCCACTTCCGACGCTG | 0.863 |
| TTAAACCACAGGTAGGATGTAG | -0.235 |

Target: SYBU
Assay: as above
Settings: shRNA

| Sequence | sensor-assay potency score (higher = more potent) |
| --- | --- |
| TTCGATGACCTGTTTGAGCTGT | 0.425 |
| TTGCATGAACTTCTGCATCCAC | 0.0297 |
| TAAAATCAGCTTCACTACCTGG | -0.495 |
| TTAAATGGAAACACTAATCTTT | 0.258 |
| TCACCAACCATTCCAATCGTGC | -1.21 |
| TCATCGAACAAATCTGTGCTGT | -0.248 |
| TAACAGTTTAAGAACAAACAAG | -1.43 |
| TTCTGCATCCACATTGGCGTAG | -0.476 |
| TTTGATTCCTTCTTATATCGAG | 0.632 |
| TTGTAGGAGCCTGAGTTGCTAC | -1.24 |
| TTCACCAACCATTCCAATCGTG | 0.00982 |
| TTGATTCCTTCTTATATCGAGA | -0.708 |
